Laboratory results: PubChem BioAssay (EPA / NIEHS)
Activity calls are given as the source filed them. The calls were made as follows: active = hit-call score of the fitted dose curve at least 0.9, where 1 is the maximum; inactive = score below 0.9.

Columns and labels:
[1] = ATG_GLI_CIS: Attagene CIS-FACTORIAL HepG2 Assay for human Zinc Finger Protein GLI1 (AID 2282945); conditions: HepG2, Attagene cis-factorial reporter mRNA, GLI element; actives raise or lower the signal
How it was run: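 Transiently transfected HepG2 cells report endogenous transcription factor activity via cis-element-driven reporter units. After 24 h compound exposure, reporter mRNA was measured by RT-PCR with capillary electrophoresis; bidirectional fitting against DMSO baseline.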

[2] = biological target: Bile acid receptor (Homo sapiens) (UniProt Q96RI1); assay: ATG_IR1_CIS: Attagene CIS-FACTORIAL HepG2 Assay for human Nuclear Receptor Subfamily 1 Group H Member 4 (NR1H4), IR1 submotif (AID 2282946); conditions: IR1 reporter transcription, actives raise or lower the signal
How it was run: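 Fluorescence of capillary-separated, HpaI-digested RT-PCR reporter products gave IR1-element mRNA induction in HepG2 cells 24 h after dosing. Endogenous transcription factors drove the cis-regulated reporters; activity was fitted bidirectionally against DMSO.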

[3] = ATG_GRE_CIS: Attagene CIS-FACTORIAL HepG2 Assay for human Glucocorticoid Response Elements (GRE) (AID 2282947); conditions: HepG2 GRE cis-reporter, Attagene multiplex mRNA; actives raise or lower the signal
How it was run: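 Read-out: fluorescent reporter-transcript fragments separated by capillary electrophoresis after RT-PCR. Transiently transfected HepG2 cells carrying cis-element-driven reporter units were dosed for 24 h; gain or loss of signal fitted against DMSO control.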

[4] = ATG_ISRE_CIS: Attagene CIS-FACTORIAL HepG2 Assay for human Interferon Regulatory Factor 1 (IRF1) binding to an Interferon-Stimulated Response Element (ISRE) (AID 2282948); conditions: HepG2 ISRE cis-reporter (Attagene), mRNA transcription readout; actives raise or lower the signal
How it was run: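 Uses HepG2 liver cells transfected with cis-regulated reporters and measures mRNA 24 h post-dosing through RT-PCR, primer-extension labelling and capillary electrophoresis, with DMSO as negative control.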

[5] = ATG_M_06_CIS: Attagene CIS-FACTORIAL HepG2 Assay for M06 Transcription Factor (Internal Marker) (AID 2282950); conditions: HepG2 Attagene CIS-FACTORIAL M06 internal marker reporter; actives raise or lower the signal
How it was run: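 Terse: HepG2, transient MRTU transfection (FuGene 6), 24 h dosing; total RNA, oligo(dT) RT, PCR, FAM label, HpaI cut, capillary electrophoresis; bidirectional fit vs DMSO baseline; background-control endpoint.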

[6] = biological target: Hypoxia-inducible factor 1-alpha (Homo sapiens) (UniProt Q16665); assay: ATG_HIF1a_CIS: Attagene CIS-FACTORIAL HepG2 Assay for human Hypoxia Inducible Factor 1 (HIF1A) (AID 2282951); conditions: HepG2 Attagene cis-factorial HIF1a reporter transcription; actives raise or lower the signal
How it was run: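 HepG2, transient cis-reporter library, 24 h dosing. RNA → RT (oligo dT) → PCR → 6-FAM primer extension → HpaI → CE. Bidirectional curve fit vs DMSO.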

[7] = biological target: Hepatocyte nuclear factor 6 (Homo sapiens) (UniProt Q9UBC0); assay: ATG_HNF6_CIS: Attagene CIS-FACTORIAL HepG2 Assay for human Hepatocyte Nuclear Factor 6 (HNF6) (AID 2282952); conditions: HepG2 Attagene cis-factorial HNF6 reporter transcription; actives raise or lower the signal
How it was run: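 Using cis-element reporters in HepG2 liver cells, the assay tracks endogenous factor-driven transcription 24 h post-dosing. Signal comes from 6-FAM-labelled, HpaI-digested RT-PCR fragments, with gain or loss scored against DMSO.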

[8] = biological target: Heat shock factor protein 1 (Homo sapiens) (UniProt Q00613); assay: ATG_HSE_CIS: Attagene CIS-FACTORIAL HepG2 Assay for human Heat Shock Transcription Factor 1 (HSE) (AID 2282953); conditions: HepG2 HSE cis-reporter, Attagene RNA transcription; actives raise or lower the signal
How it was run: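 Read-out: fluorescence of reporter-specific RT-PCR fragments separated by capillary electrophoresis. HepG2 carrying transfected cis-element reporter units; 24 h dosing; activity fitted in both directions relative to DMSO baseline.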

[9] = ATG_MRE_CIS: Attagene CIS-FACTORIAL HepG2 Assay for human Metal Responsive Element (MRE) (AID 2282954); conditions: HepG2 MRE cis-reporter transcription, Attagene multiplex; actives raise or lower the signal
How it was run: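 RT-PCR/capillary electrophoresis readout of reporter mRNA, 24 h post-dosing, in HepG2 cells transfected with multiplexed cis-regulated reporter constructs. Gain or loss of signal fitted bidirectionally against DMSO baseline.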

[10] = ATG_M_32_CIS: Attagene CIS-FACTORIAL HepG2 Assay for M32 Transcription Factor (Internal Marker) (AID 2282949); conditions: HepG2 Attagene cis-factorial M32 reporter, mRNA; actives raise or lower the signal;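 also: background control marker of the multiplexed CIS panel rather than a real target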
How it was run: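 Transient MRTU transfection of HepG2; 24 h compound treatment; TriZol RNA, oligo(dT) RT, reporter PCR, 6-FAM primer extension, HpaI cut, CE. Gain/loss of signal vs DMSO.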

Measured: AC50

Sequence of Hepatocyte nuclear factor 6 (Homo sapiens) (Q9UBC0 whole entry, looked up, the tested form may be a part): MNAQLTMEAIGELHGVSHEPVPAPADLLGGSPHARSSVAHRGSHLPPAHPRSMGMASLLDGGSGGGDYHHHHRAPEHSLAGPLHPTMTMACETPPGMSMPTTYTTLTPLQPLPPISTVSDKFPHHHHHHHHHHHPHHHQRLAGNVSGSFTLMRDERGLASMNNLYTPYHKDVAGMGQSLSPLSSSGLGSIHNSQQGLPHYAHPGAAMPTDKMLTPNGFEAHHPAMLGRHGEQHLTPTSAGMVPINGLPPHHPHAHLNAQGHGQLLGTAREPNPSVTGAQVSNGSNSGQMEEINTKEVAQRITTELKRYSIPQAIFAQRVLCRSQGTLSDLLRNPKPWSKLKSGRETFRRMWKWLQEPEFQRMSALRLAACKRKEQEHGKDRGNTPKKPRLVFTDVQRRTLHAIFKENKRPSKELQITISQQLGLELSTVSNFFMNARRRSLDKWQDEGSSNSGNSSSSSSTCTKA
Sequence of Hypoxia-inducible factor 1-alpha (Homo sapiens) (Q16665 whole entry, looked up): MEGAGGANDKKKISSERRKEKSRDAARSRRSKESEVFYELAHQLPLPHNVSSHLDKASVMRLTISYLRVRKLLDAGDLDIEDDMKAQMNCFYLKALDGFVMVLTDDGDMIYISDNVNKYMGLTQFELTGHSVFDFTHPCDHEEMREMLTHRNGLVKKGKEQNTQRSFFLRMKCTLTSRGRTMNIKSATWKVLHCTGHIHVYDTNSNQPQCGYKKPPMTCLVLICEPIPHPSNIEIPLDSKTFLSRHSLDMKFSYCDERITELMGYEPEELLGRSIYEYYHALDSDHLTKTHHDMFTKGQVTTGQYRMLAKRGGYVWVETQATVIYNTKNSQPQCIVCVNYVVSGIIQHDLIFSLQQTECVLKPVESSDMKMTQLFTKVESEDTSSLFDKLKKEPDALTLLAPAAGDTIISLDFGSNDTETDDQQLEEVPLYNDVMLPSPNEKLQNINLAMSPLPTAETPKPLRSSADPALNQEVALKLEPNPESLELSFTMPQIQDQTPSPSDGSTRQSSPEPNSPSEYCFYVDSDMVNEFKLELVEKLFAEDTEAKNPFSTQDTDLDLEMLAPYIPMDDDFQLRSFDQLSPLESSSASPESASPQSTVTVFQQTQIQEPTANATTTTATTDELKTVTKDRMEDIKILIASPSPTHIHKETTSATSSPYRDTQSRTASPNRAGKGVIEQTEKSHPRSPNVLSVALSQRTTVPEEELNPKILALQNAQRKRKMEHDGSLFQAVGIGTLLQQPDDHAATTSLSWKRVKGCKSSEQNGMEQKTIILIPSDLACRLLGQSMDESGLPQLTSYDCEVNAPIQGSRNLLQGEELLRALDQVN
Sequence of Heat shock factor protein 1 (Homo sapiens) (Q00613 whole entry, looked up, the tested form may be a part): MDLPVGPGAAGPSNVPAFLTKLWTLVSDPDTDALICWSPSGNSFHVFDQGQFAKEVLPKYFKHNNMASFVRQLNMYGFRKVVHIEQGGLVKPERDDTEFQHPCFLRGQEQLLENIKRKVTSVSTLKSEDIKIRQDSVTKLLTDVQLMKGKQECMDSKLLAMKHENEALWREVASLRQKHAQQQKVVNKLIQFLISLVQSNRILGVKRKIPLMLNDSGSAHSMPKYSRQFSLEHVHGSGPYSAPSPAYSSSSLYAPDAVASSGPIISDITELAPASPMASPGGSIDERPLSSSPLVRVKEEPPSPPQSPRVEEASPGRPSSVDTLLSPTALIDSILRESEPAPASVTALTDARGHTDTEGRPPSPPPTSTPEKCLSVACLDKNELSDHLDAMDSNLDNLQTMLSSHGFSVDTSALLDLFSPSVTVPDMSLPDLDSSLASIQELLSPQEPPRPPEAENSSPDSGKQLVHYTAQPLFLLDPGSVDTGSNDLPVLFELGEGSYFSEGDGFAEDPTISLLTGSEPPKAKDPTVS
Sequence of Bile acid receptor (Homo sapiens) (Q96RI1 whole entry, looked up): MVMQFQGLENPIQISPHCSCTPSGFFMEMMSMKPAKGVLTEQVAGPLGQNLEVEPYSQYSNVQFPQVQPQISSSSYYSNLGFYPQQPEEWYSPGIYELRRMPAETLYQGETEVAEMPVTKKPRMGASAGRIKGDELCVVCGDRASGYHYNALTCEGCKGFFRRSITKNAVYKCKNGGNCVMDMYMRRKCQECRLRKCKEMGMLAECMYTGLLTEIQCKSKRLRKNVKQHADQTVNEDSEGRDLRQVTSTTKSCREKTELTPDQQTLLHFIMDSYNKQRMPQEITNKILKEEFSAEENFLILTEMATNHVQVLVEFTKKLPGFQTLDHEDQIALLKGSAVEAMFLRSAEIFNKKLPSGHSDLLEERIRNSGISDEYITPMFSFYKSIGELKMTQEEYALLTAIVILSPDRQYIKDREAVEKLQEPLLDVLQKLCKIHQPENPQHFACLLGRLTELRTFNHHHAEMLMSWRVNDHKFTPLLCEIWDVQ

CCCCCCCCCCCCCCCCCCOS(=O)(=O)O
inactive: [1] | [3] | [4] | [6]
active: [2] 33.4 µM | [5] 54.7 µM | [7] 19.5 µM | [8] 54 µM | [9] 23.2 µM

CC(=O)OC1CCCCC1
inactive: [1] | [2] | [3] | [4] | [5] | [6] | [7] | [8] | [9]

Cn1ccnc1
inactive: [1] | [2] | [3] | [4] | [5] | [7] | [8] | [9]

CCN(CC)c1cccc(C)c1
inactive: [1] | [2] | [3] | [4] | [10] | [5] | [6] | [7] | [8] | [9]

CC1(C)C(=O)N(CO)C(=O)N1CO
inactive: [1] | [2] | [3] | [4] | [10] | [5] | [7] | [8] | [9]

CCOB(OCC)OCC
inactive: [1] | [2] | [3] | [4] | [5] | [6] | [7] | [8] | [9]

CC1=CP(=O)(c2ccccc2)CC1 (centres undefined)
inactive: [1] | [2] | [3] | [4] | [5] | [6] | [7] | [8] | [9]

CN1CCN(C)CC1
inactive: [1] | [2] | [3] | [4] | [10] | [5] | [7] | [8] | [9]

O=C(Nc1ccccc1)c1cc(Cl)ccc1O
inactive: [1] | [2] | [3] | [4] | [10] | [5] | [7]
active: [8] 2.93 µM | [9] 23.9 µM

c1ccc(-c2nc3ccccc3[nH]2)cc1
inactive: [1] | [2] | [3] | [4] | [5] | [6] | [7] | [8] | [9]

O=C(O)/C=C/c1ccccc1
inactive: [1] | [2] | [3] | [4] | [10] | [5] | [6] | [7] | [9]

C[N+](C)(C)CCCNS(=O)(=O)C(F)(F)C(F)(F)C(F)(F)C(F)(F)C(F)(F)C(F)(F)C(F)(F)C(F)(F)F
inactive: [1] | [2] | [3] | [4] | [10] | [5] | [7] | [8] | [9]

CC(C)=CCl
inactive: [1] | [2] | [3] | [4] | [5] | [6] | [7] | [8] | [9]

CC(C)=NNC(N)=S
active: [6] 9.14 µM
inactive: [1] | [2] | [3] | [4] | [10] | [5] | [7] | [8] | [9]

O=C(O)C(F)(F)C(F)(F)C(F)(F)C(F)(F)C(=O)O
inactive: [1] | [2] | [3] | [4] | [10] | [5] | [7] | [8] | [9]

CCCCCCCCCCCC(C)=O
inactive: [2] | [3] | [4] | [5] | [6] | [8]
active: [1] 166 µM | [7] 123 µM | [9] 179 µM

CC=CC(=O)OCC(C)C
inactive: [1] | [2] | [3] | [4] | [5] | [7] | [8] | [9]

CCCCCCCCC(CO)CCCCCC (centres undefined)
inactive: [1] | [2] | [4] | [10] | [5] | [8]
active: [3] 126 µM | [7] 172 µM | [9] 158 µM

CC(=O)c1ccc(S(=O)(=O)NC(=O)NC2CCCCC2)cc1
inactive: [1] | [2] | [3] | [4] | [10] | [5] | [7] | [8] | [9]

CCC(C)(O)CCCC(C)C (centres undefined)
inactive: [1] | [2] | [3] | [4] | [5] | [6] | [7] | [8] | [9]

CCOc1ccc(NC(N)=O)cc1
inactive: [1] | [2] | [3] | [4] | [10] | [5] | [7] | [8] | [9]

Oc1c(Cl)cc(Cl)c(Cl)c1Cl
inactive: [1] | [2] | [3] | [4] | [10] | [5] | [8]
active: [7] 51.7 µM | [9] 70.8 µM

O=C(Cl)c1c(Cl)c(Cl)c(C(=O)Cl)c(Cl)c1Cl
inactive: [1] | [2] | [3] | [4] | [10] | [5] | [6] | [7] | [8] | [9]

CCCCC(=O)O
inactive: [1] | [2] | [3] | [4] | [10] | [5] | [7] | [8] | [9]

CC(C)C(=O)OCCc1ccccc1
inactive: [1] | [2] | [4] | [10] | [5] | [6] | [7] | [8] | [9]

CCCCCCOC(=O)CCCCC(=O)OCCCCCC
inactive: [1] | [2] | [4] | [10] | [5] | [6] | [7] | [8] | [9]

O=C(O)CCC(=O)O
inactive: [1] | [2] | [4] | [10] | [5] | [6] | [7] | [8] | [9]
